From PubChem BioAssay
Sampled rows, rich in hits. Any-hit rate of the full collection: about 3.4%.
MITF inh: blocks human microphthalmia-associated transcription factor; inhibition, % at 2.6 µM; AlphaScreen MITF homodimerization, bead proximity signal; 650,000 compounds, 0.91% hits; O75030; in the data active = inhibition above about 50%;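 also: 0% = vehicle wells with protein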
Target sequence (O75030 whole entry, looked up): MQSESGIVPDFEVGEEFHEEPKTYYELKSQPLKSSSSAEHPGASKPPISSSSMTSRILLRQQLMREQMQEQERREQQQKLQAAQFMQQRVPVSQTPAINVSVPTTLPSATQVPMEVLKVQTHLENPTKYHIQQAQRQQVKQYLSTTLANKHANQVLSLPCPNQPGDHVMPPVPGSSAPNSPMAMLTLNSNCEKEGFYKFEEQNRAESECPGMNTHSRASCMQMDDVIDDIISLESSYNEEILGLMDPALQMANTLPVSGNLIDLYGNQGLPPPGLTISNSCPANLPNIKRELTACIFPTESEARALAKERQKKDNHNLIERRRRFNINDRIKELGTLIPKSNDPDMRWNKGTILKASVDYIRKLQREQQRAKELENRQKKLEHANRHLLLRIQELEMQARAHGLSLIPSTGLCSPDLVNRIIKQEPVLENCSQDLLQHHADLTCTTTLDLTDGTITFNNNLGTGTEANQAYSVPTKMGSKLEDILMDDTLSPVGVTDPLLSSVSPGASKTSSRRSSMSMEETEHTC
TEAD-YAP inh: TEAD-YAP interaction inhibition. HEK-TIYL cells, TEAD-Gal4/YAP UAS-luciferase luminescence. inhibition, % at 9.12 µM. 640,000 compounds, 1.4% hits; in the data active = inhibition above about 32%;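 also: 0% = median of test compound wells and 100% = reference inhibitor wells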
GPR151 activ: activators of human GPR151; PathHunter beta-arrestin GPR151 cells, luminescence; activation, % at 11.2 µM; Q8TDV0; 650,000 compounds, 1% hits; AID 1508602; in the data active = activation above about 4.9%;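 also: 0% = median of compound wells and 100% = cells with positive control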
FBW7 act: activators of human E3 ligase FBW7. Q969H0. 650,000 compounds, 0.13% hits. normalized activity (activation), % at 26.1 µM. AID 1259310. AlphaScreen FBW7–phospho-cyclin E peptide binding, activator screen; in the data active = normalized activity above about 1.9%;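 also: purified mutant Fbw7 with reduced substrate affinity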
Numbers without * were called inactive.

SMILES	MITF inh	TEAD-YAP inh	GPR151 activ	FBW7 act
COc1cc(-c2cn[nH]c2)cc2c(=O)[nH]c(C(N)c3cccc(Cl)c3)nc12 (stereo not given)	13.2	49.0*	2.8	0.1
OC1CCN(c2ncn(-c3ccc(Nc4nccc(-c5cccc(N6CCOCC6)c5)n4)cc3)n2)CC1	-9.1	81.8*	0.7	0.1
COCCNc1ccnc2c(-c3ccccc3Cl)cnn12	0.1	57.9*	0.5	0.0
Cc1ccc(N2C(N)=C(C#N)C(c3ccc4c(c3)OCO4)C3=C2CC(C)(C)CC3=O)cc1 (stereo not given)	-10.6	41.8*	-1.6	-0.3
Cc1ccc(Nc2cc(C)nn2-c2nc(C)cc(C)n2)cc1	1.9	11.2	-0.2	-0.1
O=C1N[C@H](CO)C(=O)N2CCN(Cc3ccc(F)c(F)c3)C[C@H]12	11.7	3.4	0.0	-0.1
C=CCN1C=C/C(=C\C=C(C#N)C#N)c2ccccc21	68.4*	12.9	-1.5	-1.8
CSc1ccc(CN2CCCC(C(=O)Nc3cccc(-n4cnnn4)c3)C2)cc1 (stereo not given)	1.1	36.8*	-1.3	0.2
CC(=O)c1nn(-c2ccc(Br)cc2)c(=Nc2cccc3ccccc23)s1	1.5	-0.6	0.2	-0.2
CC(C)c1ccc(C#N)c(SCC(=O)Nc2ccccc2C(=O)O)n1	-9.7	0.5	-0.1	3.9*
CCN(CC)S(=O)(=O)c1cccc(C(=O)N/N=C/c2cccc(O)c2O)c1	70.7*	5.1	0.7	-1.2
CCOc1c(Br)cc(C2=C(C#N)C(N)Oc3c2c(C)nn3-c2ccc(Br)cc2)cc1OC (stereo not given)	-1.9	-5.8	0.1	-0.4
COc1ccc(/C=C/C(=O)c2cccnc2)cc1OC	42.8	-0.4	0.9	-0.2
O=C(Nc1ccc2c(c1)OCCO2)c1ccc(F)cc1	-15.2	43.4*	-6.3	0.2
Cc1ccc(C(=O)N/N=C\c2c[nH]c3ccccc23)o1	12.9	-20.9	-1.9	0.1
O=c1c(Nc2ccccc2)c(-c2ccc(Cl)cc2)c1=O	8.6	47.1*	-0.8	0.0
CNC(=O)/C(C#N)=C/c1ccc(-c2ccc([N+](=O)[O-])cc2Br)o1	4.4	11.4	0.3	0.0
COc1cccc(C2CC(c3cc(OC)ccc3OC)n3ncnc3N2)c1 (stereo not given)	6.8	6.1	-0.6	0.0
C(=Nc1ccc2c(c1)OCCO2)c1ccc(OC2CSC2)cc1	10.7	44.9*	1.0	1.4
CCc1ccccc1NC(=O)c1ccc(SCc2ccc(OC)cc2)c([N+](=O)[O-])c1	-4.8	1.1	-0.8	-0.1
Cc1ccc(NC2=C(C(=O)c3ccccc3)NS(=O)(=O)c3ccccc32)cc1	2.3	-36.9	-1.0	0.2
COc1ccc(C(=O)NC(=S)Nc2cccc(NC(=O)c3ccco3)c2)cc1	9.3	33.5*	-1.3	0.0
COc1ccc(-c2csc(NC(=O)c3ccc(S(=O)(=O)N4CC(C)OC(C)C4)cc3)n2)c(OC)c1 (stereo not given)	-1.2	32.3*	-0.3	0.0
COC(=O)Cc1ccc(NC(=O)c2ccc(C(C)(C)C)cc2)cc1	-10.9	70.8*	1.5	0.3
CS(=O)(=O)c1ccc(Sc2nc3ccccc3s2)c([N+](=O)[O-])c1	4.5	64.4*	0.2	-0.1
SMILES	MITF inh	TEAD-YAP inh	GPR151 activ	FBW7 act
COc1cc([N+](=O)[O-])ccc1N/C=C/C(=O)c1ccc(C)o1	1.4	35.1*	1.7	-0.2
COCCOC(=O)C1=C(C)NC2=C(C(=O)CC(c3ccc(Cl)cc3)C2)C1c1cccc(OC)c1OC (stereo not given)	-6.8	18.6	-0.2	0.0
NC(=S)N/N=C/c1cc2ccccc2nc1N1CCCCC1	-6.3	6.9	0.4	0.1
CC(=O)c1ccc(NC(=O)c2noc3c2CCC3)cc1	24.7	80.0*	-3.4	0.0
O=C(N/N=C/c1ccc(O)c(O)c1O)C1COc2ccccc2O1 (stereo not given)	55.3*	-2.5	-0.3	-1.2
CCCCC(=O)NC(c1ccccc1OC)c1cc([N+](=O)[O-])c2cccnc2c1O (stereo not given)	50.8*	28.0	-1.3	-0.3
CC(C)(C)c1ccc(C(=O)Nc2cccc(F)c2)cc1	0.3	41.7*	-5.8	0.1
COc1cccc(CN(C)C(=O)c2cnc3cc(-c4cn[nH]c4)ccn23)c1	-4.8	45.6*	-1.3	-0.1
COc1cc2c(cc1OC)C(C)N(C(=O)c1ccccc1Cl)CC2 (stereo not given)	-7.1	-0.4	-0.3	-0.1
c1csc(CNc2ncnc3ccccc23)c1	3.3	51.1*	1.7	-0.1
O=C1NC2(CCOc3ccccc32)C(=O)N1Cn1nnc2ccccc2c1=O (stereo not given)	11.4	0.2	-0.5	0.0
Oc1c(C(c2cccs2)N2CCOCC2)ccc2cccnc12 (stereo not given)	60.7*	76.7*	1.9	-1.3
COc1cccc(/C=N/Nc2ccc3ccccc3n2)c1OC	-11.6	98.3*	-2.7	-0.1
CC(C)COC(=O)c1ccc(NC(=O)c2ccncc2)cc1	7.5	32.6*	0.5	-0.4
Cc1cccc(N2CCN(c3ncnc4c3cnn4-c3ccccc3)CC2C)c1 (stereo not given)	14.2	43.1*	-0.5	0.7
CN(C)c1ccc(CC(=O)N2CC[C@@H](c3ccccc3)[C@H](O)C2)cc1	10.8	-4.7	-0.1	-0.1
CCOC(=O)c1[nH]c(C)c(C(=O)N2CC(C)CC(C)C2)c1C (stereo not given)	-2.0	43.5*	-1.3	-0.1
CC(C)=C1C2C=CC1C1C(=O)N(c3cccc(I)c3)C(=O)C21 (stereo not given)	19.0	-5.3	-0.1	0.2
CC(C)n1cnc2c(NC3CC3)nc(-c3ccc(C(=O)NC4CC4)cc3)nc21	18.0	32.7*	-0.6	0.0
Cc1cccc2cc(CN(CCO)C(=O)Nc3ccc(F)cc3)c(=O)[nH]c12	8.7	12.9	-0.4	2.3*
Cc1cnc(Nc2ccncc2)nc1NCc1ccccc1	21.4	40.5*	0.7	0.0
O=C(Nc1ccc2oc(-c3ccccc3)nc2c1)c1cc([N+](=O)[O-])ccc1Br	20.1	36.0*	0.2	0.7
COc1ccc2ccc(OC)c(/C=C3/C(=O)Nc4ccccc43)c2c1	-3.5	53.4*	0.3	-0.1
Cc1cc(/C=C2\Sc3ccccc3N2C)cc(C)[n+]1C1CCS(=O)(=O)C1 (stereo not given)	8.3	21.1	-1.1	0.0
CC(=N/NC(=O)c1ccc(C)cc1)/C(C)=N/O	-1.4	71.0*	-1.6	-0.2
SMILES	MITF inh	TEAD-YAP inh	GPR151 activ	FBW7 act
CCC(C)C(=O)NCc1nnc2n1CCN(C(=O)CCc1c[nH]c3ccccc13)CC2 (stereo not given)	4.5	13.3	-1.4	0.1
Cc1cc(C)c2nc(NC(=O)c3nc4nccc(C)n4n3)sc2c1	-3.7	5.2	-2.6	0.0
Cc1ccc(O)c(N=Nc2ccc(S(=O)(=O)O)cc2)c1	9.4	14.0	-7.2	-0.1
COc1ccc(O)c(/C=N/NC(=O)c2ccc(NC(=O)c3ccccc3Cl)cc2)c1	0.6	34.1*	2.2	0.0
O=[N+]([O-])c1cc(C(F)(F)F)ccc1NCCNCCO	-7.4	11.9	0.3	-0.1
O=C1NC(=S)N/C1=C/c1ccc(-c2ccc(Cl)c([N+](=O)[O-])c2)o1	13.8	-4.2	0.2	0.8
Cc1ccc(CN2CCN3C(=O)[C@H](CCCCN)NC(=O)[C@H]3C2)c(C)c1	4.3	1.3	2.1	-0.1
COc1ccc(S(=O)(=O)N2CCN(CC(=O)c3ccc(OC)c(OC)c3)CC2)cc1	0.8	-3.2	1.4	-0.3
COc1ccc2c(c1)c(C)n/c(=N\C(N)=NC(=O)c1ccccc1)n2C(=O)c1ccccc1	2.3	-6.0	2.0	-0.1
